Results as given in publication PMC5540273 (PLoS ONE, 2017).

How the values were obtained:
Settings in all cases: concentration: 1 μM, replicates: in singlicate; n = 1
[1] = tested on: WNK1
[2] = tested on: WNK2
[3] = tested on: WNK3
[4] = tested on: WNK4
[5] = tested on: T1, YANK1
T1 construct: gene STK32A

[6] = tested on: T2, YANK2
T2 construct: gene STK32B

[7] = tested on: T3, YANK3
T3 construct: gene STK32C

[8] = tested on: T4, YES
T4 construct: gene YES1

[9] = tested on: T5, YSK1
T5 construct: gene STK25

[10] = tested on: T6, YSK4
T6 construct: gene MAP3K19

[11] = tested on: ZAK
[12] = tested on: ZAP70
[13] = tested on: T7, p38-alpha
T7 construct: gene MAPK14

[14] = tested on: T8, p38-beta
T8 construct: gene MAPK11

[15] = tested on: p38-delta
[16] = tested on: T9, p38-gamma
T9 construct: gene MAPK12
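Further: KINOMEscan kinase panel screen.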

Structure (SMILES)	%Inh [1]	%Inh [2]	%Inh [3]	%Inh [4]	%Inh [5]	%Inh [6]	%Inh [7]	%Inh [8]	%Inh [9]	%Inh [10]	%Inh [11]	%Inh [12]	%Inh [13]	%Inh [14]	%Inh [15]	%Inh [16]
COc1cc(Nc2nccc(N3CCC(NS(=O)(=O)c4ccc(NC(C)=O)cc4)CC3)n2)cc(OC)c1OC [GSK1379825]	0%	16%	25%	23%	2%	7%	0%	39%	16%	32%	64%	5%	0%	52%	11%	0%
Cc1ccc(NC(=O)c2ccnc(N3CCCCC3)c2)cc1-c1ccc(C(=O)NCC2CC2)cc1 [GW775610]	0%	9%	0%	0%	0%	10%	0%	0%	0%	0%	21%	0%	99.9%	100%	2%	62%
CN(C)CCNS(=O)(=O)c1ccc(-c2ccnc3[nH]ccc23)cc1 [GSK977620]	0%	0%	0%	0%	21%	0%	27%	16%	78%	88%	83%	0%	0%	1%	39%	0%
Cc1ccc(O)cc1Nc1ccnc2cc(-c3ccc(CN4CCCCC4)o3)ccc12 [GW557777]	0%	0%	0%	0%	10%	0%	0%	99.8%	0%	13%	75%	0%	15%	6%	0%	18%
Cc1cccc(Nc2nc(N[C@H]3CCCC[C@H]3N)ncc2C(N)=O)c1.Cl [GSK986310]	9%	30%	32%	0%	50%	46%	51%	44%	54%	82%	0%	92.9%	0%	0%	45%	0%
CC(C)c1nc(-c2ccc(F)c(NS(=O)(=O)c3c(F)cccc3F)c2)c(-c2ccnc(Nc3ccc(N4CCOCC4)nc3)n2)s1 [GSK1804250]	7%	0%	0%	31%	42%	71%	15%	99.2%	32%	40%	98.3%	0%	96%	38%	57%	1%
CN(C)c1ncnc2nc[nH]c12 [SKF-31736]	15%	0%	10%	13%	0%	0%	0%	0%	0%	10%	0%	7%	7%	0%	0%	2%
CN(c1ccc(NC(=O)Nc2cccc(Cl)c2)cc1)c1ccnc(N)n1.Cl [GW830707]	28%	12%	38%	5%	0%	16%	29%	0%	0%	67%	0%	0%	0%	6%	0%	0%
Cc1nn2c(=O)cc(N3CCO[C@H](C)C3)nc2n1Cc1cccc(Cl)c1Cl [GSK2373693]	4%	18%	5%	0%	2%	0%	14%	14%	0%	56%	15%	0%	66%	0%	15%	0%
CN(c1ccc2c(c1)nc(NCc1ccccc1)n2C)c1ccnc(Nc2ccc(CS(C)(=O)=O)cc2)n1.Cl [GW811603]	0%	2%	11%	0%	0%	0%	0%	0%	0%	97.3%	4%	27%	2%	0%	27%	0%
O=C1NC(=O)C(c2ccccc2Cl)=C1Nc1cccc(Cl)c1 [SB-342409]	14%	8%	0%	1%	0%	0%	100%	17%	15%	40%	21%	0%	0%	0%	28%	0%
N#CC1(c2cccc(C(=O)Nc3cccc(Oc4ccc5nc(NC(=O)C6CC6)sc5n4)c3)c2)CC1	6%	0%	0%	0%	0%	9%	0%	98.7%	37%	98.9%	90%	0%	40%	36%	0%	26%
Cl.N#CCc1ccc(Nc2nccc(Nc3ccc(Oc4ccccc4)cc3)n2)cc1 [GW639905]	15%	0%	28%	6%	3%	0%	10%	74%	0%	41%	45%	0%	0%	0%	5%	0%
